Data taken from PubChem BioAssay (NCI).
About 79,000 compounds went through this panel and 15% of them were active in at least one assay; those are over-represented in the sample as a whole. A number with no mark means an inactive call. The source made the active and inactive calls. No stated cut-off is given here; in the data, active means growth inhibition above about 70%; inactive means the rest.

What was measured:
[1] = NCI Yeast Anticancer Drug Screen. Data for the rad50 strain (AID 155);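 further: 0% = growth of vehicle-only cultures of the same strain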; conditions: S. cerevisiae rad50 strain growth inhibition; at 50.0 µM; hits give high values
Method in brief: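 Yeast carrying a defined DNA repair defect were exposed to test compounds, and growth was compared with vehicle-treated controls to give percent inhibition.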

[2] = NCI Yeast Anticancer Drug Screen. Data for the mec2-1 strain (AID 157); conditions: S. cerevisiae mec2-1 strain, at 50.0 µM, hits give high values
Method in brief: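 Using mec2-1 yeast: add compound, measure growth, express inhibition versus vehicle-treated cultures.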

[3] = NCI Yeast Anticancer Drug Screen. Data for the sgs1 mgt1 strain (AID 161);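 further: 0% = growth of cultures given vehicle only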; conditions: S. cerevisiae sgs1 mgt1 strain, at 50.0 µM, hits give high values
Method in brief: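 Compounds are added to genetically altered yeast, and growth is compared with cultures given vehicle alone to give percent inhibition.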

[4] = NCI Yeast Anticancer Drug Screen. Data for the cln2 rad14 strain (AID 165);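 further: 0% = growth equal to vehicle treated cultures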; conditions: S. cerevisiae cln2 rad14 strain, at 50.0 µM, hits give high values
Method in brief: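 Yeast strain cln2 rad14, bearing defects in cell cycle control and DNA repair, serves as the test system; values reflect growth inhibition compared with vehicle.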

[5] = NCI Yeast Anticancer Drug Screen. Data for the bub3 strain (AID 167); conditions: S. cerevisiae bub3 mutant strain, at 50.0 µM, hits give high values
Method in brief: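 Compounds were applied to a genetically altered yeast strain carrying a cell-cycle control defect. Growth inhibition was scored against vehicle-treated controls.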

[6] = NCI Yeast Anticancer Drug Screen. Data for the mlh1 rad18 strain (AID 175); conditions: S. cerevisiae mlh1 rad18 strain growth inhibition; at 50.0 µM; hits give high values
Method in brief: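 Steps: expose repair-defective yeast to compound; measure growth; express inhibition against vehicle-treated controls.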

Row | Compound | growth inhibition [1] | growth inhibition [2] | growth inhibition [3] | growth inhibition [4] | growth inhibition [5] | growth inhibition [6]
1 | Cc1cc2c(=O)cc(-c3ccc(Cl)cc3Cl)oc2c(C(=O)O)c1C | -19.6% | 10.9% | 9% | 23.6% | 11.6% | 29.5%
2 | COc1ccc(/C=N\NC(=O)N/N=C/c2ccc(OC)c(Br)c2)cc1Br | 44.3% | 39.7% | 44.6% | 49.5% | 39.2% | 71.7% (active)
3 | C=C(Cl)Cc1c(O)c2c(c(O)c1CC(=C)Cl)C(=O)c1ccccc1C2=O | -39.2% | -42.7% | -50% | 1.8% | -18.1% | -33.5%
4 | CC12CC3C(CC1SCC(=O)O2)C3(C)C (stereo not drawn) | -27.2% | -1.1% | -44.8% | 1.4% | -25.1% | -26.2%
5 | CNC(=O)OCc1c(COC(=O)NC)c(C)n(-c2ccc(F)cc2)c1C | 30.1% | 14.8% | 4.55% | 0.5% | 50.3% | -12.2%
6 | O=C(O)C#Cc1cccc(Cl)c1 | -20.4% | -24.3% | -14.1% | -9.9% | -16.5% | -12.8%
7 | Nc1nc(-c2ccccc2)nc2nc[nH]c12 | 8.75% | -3.9% | -20.3% | -2.2% | 0.85% | 5.85%
8 | CC1C=CCCC1COC(=O)C(=O)OCC1CC=CCC1C (stereo not drawn) | 32.7% | 0.15% | 28.1% | 9.25% | 31.9% | 19.9%
9 | CN(C)CCOc1cccc(OCCN(C)C)n1 | 10.7% | -3.25% | 3.2% | 1.1% | 9.35% | 8.7%
10 | O=[N+]([O-])c1cc(Cl)ccc1Nc1ccccc1 | 51.3% | 32.5% | 57.1% | 4.65% | 24.8% | 53.5%
11 | COc1ccc([N+](=O)[O-])cc1NS(=O)(=O)c1ccc(NC(C)=O)cc1 | 1.6% | 18.7% | -5.55% | -1.25% | 23.8% | -19%
12 | CCOC(=O)c1cc(C)nc2c(Cl)cc(Cl)cc12 | 13% | 10.8% | -34.4% | -2.9% | 10.4% | 7.95%
13 | O=C(CN1CCCC1=O)CS(=O)(=O)c1ccccc1 | -14.5% | -5.3% | -20.3% | -0.6% | -9.6% | 2.3%
14 | CCOC(=O)c1cnc2[nH]ccn2c1=O | -26.9% | -43.3% | -4.45% | 10.3% | -6.55% | -8.75%
15 | CC(=O)n1[nH]c(=O)c2ncccc2c1=O | 2.75% | 7.6% | 9.45% | -6.6% | -8.45% | 9%
16 | CC(C)CCC(C)c1ccncc1 (stereo not drawn) | 11.7% | 0.4% | -7.05% | -6.5% | 3.35% | 0.45%
17 | CCC1CN2CCc3cc(OC)c(OC)cc3C2CC12CO2 (stereo not drawn) | -5.6% | -21.3% | 3.15% | -2.5% | 48.8% | -36.1%
18 | c1ccc2c(c1)ccc1c3c(oc12)CCCC3 | -10.5% | -6.45% | -15.7% | -36.4% | 0.25% | -5.9%
19 | COc1ccc(NC(=O)CSc2nnc(Cc3ccccc3)o2)cc1 | -49.5% | -37.4% | -43.6% | -21.1% | -54% | -57.6%

Row | Compound | growth inhibition [1] | growth inhibition [2] | growth inhibition [3] | growth inhibition [4] | growth inhibition [5] | growth inhibition [6]
20 | Cc1cc(-c2ccccc2N)nc2ccccc12 | 47.5% | 2.35% | 30.4% | 31.3% | 15.9% | 26.6%
21 | N#Cc1cccc(N2C(=O)C3C4C=CC(C3C2=O)C2C(=O)N(c3cccc(C#N)c3)C(=O)C42)c1 (stereo not drawn) | -8.5% | -0.65% | -6.25% | 26.6% | -0.35% | -18.4%
22 | O=C1c2ccccc2C(=O)c2c(O)c(Cc3ccccc3)cc(O)c21 | 4.75% | 11.9% | 2.2% | 14.5% | 10.2% | 4%
23 | N/C=N/OC(=O)c1ccccc1 | 11.5% | 14.4% | 11.8% | 4.7% | 0.5% | 8.25%
24 | CC/C(CC(C)CC)=N\O (stereo not drawn) | -17.4% | -18.2% | -23.4% | 12.5% | -4.55% | -5.75%
25 | Cc1ccc2c(c1)C(=O)c1cc(C)cc(C(=O)O)c1-2 | -22.6% | -5.05% | 4.5% | -40% | 1.65% | -16.7%
26 | Cc1cc(N(CCC#N)CCC#N)ccc1N=Nc1ccccc1[N+](=O)[O-] | -44.7% | -38.1% | -13.3% | 12.8% | -32% | -24.1%
27 | CCCCC(=O)OC[n+]1ccc2c(C)c3[nH]c4ccc(OC)cc4c3c(C)c2c1 | 87.9% (active) | 91.8% (active) | 90.2% (active) | 89.1% (active) | 87.1% (active) | 91.8% (active)
28 | CCCCNc1nc(C#N)c(N)s1 | 3.6% | -3.35% | -12.7% | 11.3% | 11.7% | 8.55%
29 | Cc1ccc(-n2cnc3sc4c(c3c2=O)CCCC4)cc1 | -12.2% | -10.7% | 0.7% | -9.7% | -7.65% | -16.5%
30 | COc1ccc2c(c1)CN(C)c1ccc(OC)cc1CN2C | 10.7% | -18.6% | 12.2% | 12.4% | 12.5% | 24.6%
31 | CCN(C(=O)NC(C)(C)C)c1cccc(C)c1 | 3.15% | -1.9% | 0.35% | -19.6% | -0.3% | 5.8%
32 | CC(=O)Nc1cc2cc(NC=C(C#N)C#N)ccc2oc1=O | -1.8% | -27.3% | 14.1% | 15.9% | 18.3% | -2.5%
33 | Cc1ccc2c(c1)NC(C1Nc3cc(C)ccc3O1)O2 (stereo not drawn) | -0.3% | -6.8% | -1.25% | -46.5% | -16.9% | -12.2%
34 | O=C(O)c1c(Cl)c(Cl)c(Cl)c(C(=O)O)c1Cl | -2.05% | 2.2% | 7.25% | -36.1% | 5.85% | 19.2%
35 | OC(CC1=NCCS1)(c1ccccc1)c1ccccc1 | 98% (active) | 98.8% (active) | 96.8% (active) | 98.1% (active) | 98.2% (active) | 98.2% (active)
36 | ON1c2ccc3ccccc3c2C=CC1(c1ccccc1)c1ccccc1 | -12.7% | -2.75% | -12.6% | 23.2% | 16.5% | 10.9%
37 | O=C(O)C(C(C(=O)O)P(=O)(O)O)P(=O)(O)O (stereo not drawn) | -17.9% | -30.8% | -50.6% | -38.8% | -12.2% | -62.3%
38 | CCCC(=O)Nc1cc(C(=O)N2C[C@H]3C[C@@]34C2=CC(=O)c2[nH]cc(C)c24)n(COC)c1 | 43.9% | 59.2% | 68.2% | 41.4% | 5.85% | 69.8%
